In PubChem BioAssay (NCI):
The panel holds about 83,000 compounds, 20% with a hit somewhere; the sample as a whole holds those more often.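 Compound tested at a single concentration for 48 hours in 96-well plates; a percent growth value below 10 was scored as active.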 Active and inactive are the calls of the source.

Columns and labels:
Assay in all cases: NCI-60 one-dose screen, 48 h (100 = growth as untreated, 0 = no growth, -100 = all killed)
SK-MEL-2 melanoma = conditions: 10 µM unless noted
EKVX NSCLC = conditions: 10 µM
SN12C renal = conditions: 10 µM unless noted
UO-31 renal = conditions: 10 µM unless noted
TK-10 renal = conditions: 10 µM unless noted
ACHN renal = conditions: 10 µM unless noted
CAKI-1 renal = conditions: 10 µM unless noted
CCRF-CEM leukemia = conditions: 10 µM
MOLT-4 leukemia = conditions: 10 µM unless noted
SR leukemia = conditions: 10 µM unless noted
RPMI-8226 leukemia = conditions: 10 µM unless noted
OVCAR-8 ovarian = conditions: 10 µM unless noted
OVCAR-5 ovarian = conditions: 10 µM unless noted
OVCAR-4 ovarian = conditions: 10 µM unless noted
SK-OV-3 ovarian = conditions: 10 µM unless noted
IGROV1 ovarian = conditions: 10 µM unless noted
OVCAR-3 ovarian = conditions: 10 µM unless noted
NCI/ADR-RES ovarian = conditions: 10 µM unless noted
HS 578T breast = conditions: 10 µM unless noted
A498 renal = conditions: 10 µM unless noted

Measured: growth

COc1ccc(Oc2[nH]n(C3=Nc4ccccc4Sc4ccccc43)c(=O)c2C#N)cc1
inactive: SK-MEL-2 melanoma 101% | EKVX NSCLC 94.4% | SN12C renal 102% | UO-31 renal 87.9% | TK-10 renal 108% | ACHN renal 89.5% | CAKI-1 renal 92.4% | CCRF-CEM leukemia 92.8% | MOLT-4 leukemia 107% | SR leukemia 130% | RPMI-8226 leukemia 91.2% | OVCAR-8 ovarian 96.2% | OVCAR-5 ovarian 116% | OVCAR-4 ovarian 112% | SK-OV-3 ovarian 95.5% | IGROV1 ovarian 91.6% | OVCAR-3 ovarian 91.8% | NCI/ADR-RES ovarian 87%

COc1ccc(CNCCCN2C(=O)c3ccc4c5c(ccc(c35)C2=O)C(=O)N(CCCNCc2ccc(OC)c(OC)c2OC)C4=O)c(OC)c1OC
active: SK-MEL-2 melanoma -88.4% | EKVX NSCLC -77.2% | SN12C renal -90.8% | UO-31 renal -91.5% | TK-10 renal -84.7% | ACHN renal -90.3% | CAKI-1 renal -52.5% | CCRF-CEM leukemia -34% | MOLT-4 leukemia -43.9% | SR leukemia -55.4% | RPMI-8226 leukemia -42.3% | OVCAR-8 ovarian -51.1% | OVCAR-5 ovarian -55.4% | OVCAR-4 ovarian -97.3% | SK-OV-3 ovarian -77.4% | IGROV1 ovarian -79.6% | OVCAR-3 ovarian -91.8% | HS 578T breast -38.2% | NCI/ADR-RES ovarian -36.5%

COc1ccc(C(O)(c2ccccc2)C(C(=O)O)c2ccccc2)cc1 (configuration not stated)
inactive: SK-MEL-2 melanoma 104% | EKVX NSCLC 111% | SN12C renal 100% | UO-31 renal 81.6% | TK-10 renal 105% | ACHN renal 106% | CAKI-1 renal 102% | CCRF-CEM leukemia 102% | MOLT-4 leukemia 102% | SR leukemia 103% | RPMI-8226 leukemia 95.5% | OVCAR-8 ovarian 107% | OVCAR-5 ovarian 102% | OVCAR-4 ovarian 98% | SK-OV-3 ovarian 102% | IGROV1 ovarian 104% | OVCAR-3 ovarian 114% | HS 578T breast 114% | NCI/ADR-RES ovarian 108%

CCS(=O)(=O)N[C@@H]1O[C@H](COC(C)=O)C(OC(C)=O)[C@H](OC(C)=O)C1OC(C)=O (some centres not stated)
inactive: SK-MEL-2 melanoma 106% | EKVX NSCLC 99.1% | SN12C renal 112% | UO-31 renal 94.6% | TK-10 renal 97.4% | ACHN renal 101% | CAKI-1 renal 94.8% | MOLT-4 leukemia 106% | SR leukemia 104% | RPMI-8226 leukemia 105% | OVCAR-8 ovarian 98.6% | OVCAR-5 ovarian 98.8% | OVCAR-4 ovarian 102% | SK-OV-3 ovarian 97.3% | IGROV1 ovarian 106% | OVCAR-3 ovarian 101% | NCI/ADR-RES ovarian 108%

COc1ccc(-c2nc(SCC(C)C)nc(Nc3ccccc3)c2C#N)cc1
active: OVCAR-4 ovarian -12.2%
inactive: SK-MEL-2 melanoma 111% | EKVX NSCLC 85% | SN12C renal 60.2% | UO-31 renal 56.8% | TK-10 renal 46.9% | ACHN renal 27.4% | A498 renal 75.2% | CCRF-CEM leukemia 64.6% | MOLT-4 leukemia 88.2% | SR leukemia 48.9% | RPMI-8226 leukemia 87.6% | OVCAR-8 ovarian 74.4% | OVCAR-5 ovarian 103% | SK-OV-3 ovarian 97.6% | IGROV1 ovarian 74.7% | OVCAR-3 ovarian 46.2% | HS 578T breast 72.7% | NCI/ADR-RES ovarian 85.9%

CCCCCc1ccnc(CC(=O)c2ccc(OC)cc2)c1
inactive: SK-MEL-2 melanoma 98.2% | EKVX NSCLC 92.5% | SN12C renal 91.8% | UO-31 renal 79.6% | TK-10 renal 82% | ACHN renal 93.2% | CAKI-1 renal 104% | CCRF-CEM leukemia 87.8% | MOLT-4 leukemia 98.7% | SR leukemia 91.5% | RPMI-8226 leukemia 76.7% | OVCAR-8 ovarian 86.1% | OVCAR-5 ovarian 89.7% | OVCAR-4 ovarian 76.5% | SK-OV-3 ovarian 92.5% | IGROV1 ovarian 108% | OVCAR-3 ovarian 93.7% | HS 578T breast 107% | NCI/ADR-RES ovarian 108%

C[C@]12CC[C@H]3[C@@H](CC[C@H]4C[C@@H](O)CC[C@@]43C)[C@@H]1CC(=O)C2
inactive: SK-MEL-2 melanoma 103% | EKVX NSCLC 96.9% | SN12C renal 101% | UO-31 renal 84.1% | TK-10 renal 94.2% | ACHN renal 100% | CAKI-1 renal 87.6% | MOLT-4 leukemia 85.7% | SR leukemia 89.8% | OVCAR-8 ovarian 95.3% | OVCAR-5 ovarian 94.8% | OVCAR-4 ovarian 104% | SK-OV-3 ovarian 118% | IGROV1 ovarian 103% | OVCAR-3 ovarian 112% | NCI/ADR-RES ovarian 106%

Cn1cnc2nc[nH]c2c1=S
inactive: SK-MEL-2 melanoma 106% | EKVX NSCLC 113% | SN12C renal 94.8% | UO-31 renal 71.2% | TK-10 renal 88.4% | ACHN renal 97% | CAKI-1 renal 97.9% | CCRF-CEM leukemia 98.7% | MOLT-4 leukemia 102% | SR leukemia 89.6% | RPMI-8226 leukemia 101% | OVCAR-8 ovarian 105% | OVCAR-5 ovarian 94.8% | OVCAR-4 ovarian 108% | SK-OV-3 ovarian 105% | IGROV1 ovarian 113% | OVCAR-3 ovarian 115% | HS 578T breast 102% | NCI/ADR-RES ovarian 101%

CCC(C)(C)c1ccc(OCCCCCCN2CCN(c3ccc(C)c(Cl)c3)CC2)cc1
active: CCRF-CEM leukemia -43.1%
inactive: SK-MEL-2 melanoma 104% | EKVX NSCLC 83% | SN12C renal 92.3% | UO-31 renal 64.5% | TK-10 renal 110% | ACHN renal 91.3% | CAKI-1 renal 77.7% | MOLT-4 leukemia 98.3% | SR leukemia 71.8% | RPMI-8226 leukemia 59.7% | OVCAR-8 ovarian 98.7% | OVCAR-5 ovarian 97.6% | OVCAR-4 ovarian 74.5% | SK-OV-3 ovarian 98% | OVCAR-3 ovarian 58.3% | NCI/ADR-RES ovarian 85%

Cc1c(C(N)=O)sc2c1c(=O)n(Cc1ccccc1)c1nnc(S(C)(=O)=O)n21
inactive: SK-MEL-2 melanoma 80.6% | EKVX NSCLC 98% | SN12C renal 80.3% | UO-31 renal 85.6% | TK-10 renal 93.1% | ACHN renal 100% | CAKI-1 renal 86.5% | A498 renal 95.5% | OVCAR-5 ovarian 135% | OVCAR-4 ovarian 64.5% | SK-OV-3 ovarian 103% | IGROV1 ovarian 106% | OVCAR-3 ovarian 79.6% | HS 578T breast 87.5% | NCI/ADR-RES ovarian 100%

Cc1c(CN(C)C)cc(C(C)C)cc1C(C)C
inactive: SK-MEL-2 melanoma 107% | EKVX NSCLC 106% | SN12C renal 96.9% | UO-31 renal 108% | TK-10 renal 94.9% | ACHN renal 112% | CAKI-1 renal 103% | A498 renal 94.8% | RPMI-8226 leukemia 94.5% | OVCAR-8 ovarian 106% | OVCAR-5 ovarian 115% | OVCAR-4 ovarian 98.8% | SK-OV-3 ovarian 112% | IGROV1 ovarian 119% | OVCAR-3 ovarian 120% | HS 578T breast 124% | NCI/ADR-RES ovarian 104%

CC[C@H](Nc1ncnc2nc[nH]c12)c1nc2cccc(NCc3ccc(C(=O)NO)o3)c2c(=O)n1-c1ccccc1
inactive: SK-MEL-2 melanoma 102% | EKVX NSCLC 110% | SN12C renal 95.2% | UO-31 renal 79% | TK-10 renal 84.1% | ACHN renal 97.3% | A498 renal 97% | CCRF-CEM leukemia 88.7% | MOLT-4 leukemia 97.8% | SR leukemia 76.2% | RPMI-8226 leukemia 94.9% | OVCAR-8 ovarian 99.2% | OVCAR-5 ovarian 98.3% | OVCAR-4 ovarian 97.3% | SK-OV-3 ovarian 110% | IGROV1 ovarian 106% | OVCAR-3 ovarian 97.6% | HS 578T breast 84.7% | NCI/ADR-RES ovarian 101%

CC[C@@H](C)/C=C(C)/C=C/C(=O)c1c(O)c(-c2ccc(OC(=O)[C@@]34CC[C@@](C)(C(=O)O3)C4(C)C)cc2)cn(O)c1=O
inactive: SK-MEL-2 melanoma 17.8% | EKVX NSCLC 22.3% | SN12C renal 30.4% | TK-10 renal 44.9% | A498 renal 49.8% | OVCAR-8 ovarian 20.4% | OVCAR-5 ovarian 55.7% | SK-OV-3 ovarian 28.3% | OVCAR-3 ovarian 30.1% | HS 578T breast 57.2%
active: UO-31 renal -26.4% | ACHN renal 9.64% | CAKI-1 renal -27% | IGROV1 ovarian -18.6% | NCI/ADR-RES ovarian 3.91%

N#Cc1c(N)nc(Nc2nc3ccccc3[nH]2)nc1-c1ccc(Cl)cc1
inactive: SK-MEL-2 melanoma 114% | EKVX NSCLC 109% | SN12C renal 111% | UO-31 renal 82.8% | TK-10 renal 109% | ACHN renal 101% | CAKI-1 renal 86.9% | CCRF-CEM leukemia 95.9% | MOLT-4 leukemia 84.7% | RPMI-8226 leukemia 94.4% | OVCAR-8 ovarian 102% | OVCAR-5 ovarian 107% | OVCAR-4 ovarian 116% | SK-OV-3 ovarian 88.4% | IGROV1 ovarian 98.7% | OVCAR-3 ovarian 127% | HS 578T breast 145% | NCI/ADR-RES ovarian 107%

COc1cc(-c2nc(/C=C3/C(=O)Nc4ccccc43)c3ccccn23)cc(OC)c1OC
active: OVCAR-3 ovarian -8.37%
inactive: SK-MEL-2 melanoma 43.7% | EKVX NSCLC 102% | SN12C renal 79.3% | UO-31 renal 41.9% | TK-10 renal 120% | ACHN renal 58.6% | CAKI-1 renal 58.2% | A498 renal 111% | CCRF-CEM leukemia 72.7% | MOLT-4 leukemia 62.8% | OVCAR-8 ovarian 32.8% | OVCAR-5 ovarian 82.9% | OVCAR-4 ovarian 76.4% | SK-OV-3 ovarian 74.2% | IGROV1 ovarian 51.6% | HS 578T breast 76.9% | NCI/ADR-RES ovarian 47.2%

Cc1cc2c(-c3nc4ccccc4n3C)c(O)c(O)cc2c(O)c1-c1c(C)cc2c(-c3nc4ccccc4n3C)c(O)c(O)cc2c1O
inactive: SK-MEL-2 melanoma 37.2% | EKVX NSCLC 56.8% | SN12C renal 35.2% | UO-31 renal 76.3% | TK-10 renal 57.1% | ACHN renal 89.1% | A498 renal 28.5% | CCRF-CEM leukemia 20.5% | MOLT-4 leukemia 26.7% | SR leukemia 56.4% | RPMI-8226 leukemia 24.4% | OVCAR-8 ovarian 32.1% | OVCAR-5 ovarian 58.1% | OVCAR-4 ovarian 70.1% | SK-OV-3 ovarian 83.2% | IGROV1 ovarian 89.7% | OVCAR-3 ovarian 71.3% | HS 578T breast 28.4% | NCI/ADR-RES ovarian 102%

O=C(Cc1ccccc1[N+](=O)[O-])c1ccc2c(c1)OCO2
inactive: SK-MEL-2 melanoma 99.4% | EKVX NSCLC 97.5% | SN12C renal 96% | UO-31 renal 80.1% | TK-10 renal 91.6% | ACHN renal 103% | CAKI-1 renal 97.8% | A498 renal 77.9% | CCRF-CEM leukemia 76.3% | MOLT-4 leukemia 86.6% | OVCAR-8 ovarian 104% | OVCAR-5 ovarian 104% | OVCAR-4 ovarian 102% | SK-OV-3 ovarian 90.1% | IGROV1 ovarian 114% | OVCAR-3 ovarian 103% | HS 578T breast 93.3% | NCI/ADR-RES ovarian 106%
